PubChem BioAssay AID1970 (National Center for Advancing Translational Sciences (NCATS), 2009)
Records with an inconclusive call do not appear. The source made the active and inactive calls. The call rests on the fitted dose curve; in most records, active means well fitted inhibition curve with a large enough effect; inconclusive means small, poorly fitted or top-dose-only effect; inactive means flat fitted curve, though single readings scatter.

molecular target: Dual specificity protein kinase CLK4 (Homo sapiens) (UniProt Q9HAZ1); assay: Confirmation Assay for Inhibitors of CDC-like Kinase 4 (Kinase-Glo Assay); details: recombinant Clk4, Kinase-Glo ATP depletion luminescence; series mostly up to 47.7 µM
Sequence (Q9HAZ1 whole entry, looked up): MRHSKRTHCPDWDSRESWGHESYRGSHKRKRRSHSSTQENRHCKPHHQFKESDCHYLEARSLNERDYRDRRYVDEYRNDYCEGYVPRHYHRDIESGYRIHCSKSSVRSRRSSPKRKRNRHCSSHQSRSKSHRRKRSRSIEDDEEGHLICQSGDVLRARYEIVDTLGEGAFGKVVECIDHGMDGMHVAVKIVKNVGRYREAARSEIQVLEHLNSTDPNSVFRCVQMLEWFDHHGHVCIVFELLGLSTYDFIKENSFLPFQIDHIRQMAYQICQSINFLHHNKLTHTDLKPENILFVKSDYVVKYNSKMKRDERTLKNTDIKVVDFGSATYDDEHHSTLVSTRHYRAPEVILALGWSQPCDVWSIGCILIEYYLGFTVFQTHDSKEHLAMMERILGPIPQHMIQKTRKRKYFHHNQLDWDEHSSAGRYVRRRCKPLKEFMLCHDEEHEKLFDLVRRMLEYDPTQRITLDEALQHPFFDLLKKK
Summary of the method: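 Read-out was Kinase-Glo luciferase luminescence of ATP left after 4.5 h room-temperature reaction. Final conditions: Clk4 25 nM, ATP 1 uM, RS peptide 100 uM, 25 mM Tris pH 7.5, 10 mM MgCl2, 0.5 mM EGTA, 2.5 mM DTT, 0.01% Triton X-100.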

Potency, active:
CCOC(=O)c1ccc(-c2ccc3ncnc(NCCc4cnc[nH]4)c3c2)o1 92.3 nM, Cc1ccsc1CNc1ncnc2ccc(-c3ccc4c(c3)OCO4)cc12 33.6 nM, Fc1cccc(CNc2ncnc3ccc(-c4ccoc4)cc23)c1 3160 nM, Cc1cccc(-c2ccc3ncnc(NCc4cccs4)c3c2)c1 7080 nM, Cc1cccc(CNc2ncnc3ccc(-c4ccoc4)cc23)c1 199 nM, c1c[nH]c(CNc2ncnc3ccc(-c4ccc5c(c4)OCO5)cc23)n1 94.7 nM, Cc1cccc(CNc2ncnc3ccc(-c4ccc5c(ccn5C)c4)cc23)c1 39800 nM, CCOC(=O)c1ccoc1-c1ccc2ncnc(NCCc3cnc[nH]3)c2c1 23200 nM, CC(c1ccco1)N(C)c1ncnc2ccc(-c3ccc4c(c3)OCO4)cc12 (stereo not drawn) 67.1 nM, Cc1nc(CN(C)c2ncnc3ccc(-c4ccc5c(c4)OCO5)cc23)cs1 33.6 nM, Cc1nc(CSc2ncnc3ccc(-c4ccc5c(c4)OCO5)cc23)cs1 184 nM, c1cncc(CNc2ncnc3ccc(-c4cccnc4)cc23)c1 7940 nM, Cc1cccc(CNc2ncnc3ccc(-c4cccc(Cl)c4)cc23)c1 14100 nM, Cc1csc(CNc2ncnc3ccc(-c4cccnc4)cc23)c1 4470 nM, Clc1cccc(-c2ccc3ncnc(NCc4cccs4)c3c2)c1 7940 nM, CCOC(=O)c1ccc(-c2ccc3ncnc(NCc4cccs4)c3c2)o1 116 nM, c1cncc(CNc2ncnc3ccc(-c4ccc5c(c4)OCO5)cc23)c1 100 nM, CC(C)(C)CNc1ncnc2ccc(-c3ccc4c(c3)OCO4)cc12 32.4 nM, CCOC(=O)c1ccc(-c2ccc3ncnc(NCc4ncc[nH]4)c3c2)o1 582 nM, CCN(Cc1cccs1)c1ncnc2ccc(-c3ccc4c(c3)OCO4)cc12 51.9 nM, c1nc(N2CCC(N3CCCC3)CC2)c2cc(-c3ccc4c(c3)OCO4)ccc2n1 4630 nM, c1csc(CCNc2ncnc3ccc(-c4ccc5c(c4)OCO5)cc23)c1 46.3 nM, Cc1csc(CNc2ncnc3ccc(-c4ccc5c(ccn5C)c4)cc23)c1 35500 nM, Cn1cnc(CCNc2ncnc3ccc(-c4ccc5c(c4)OCO5)cc23)c1 232 nM, CN(Cc1cncn1C)c1ncnc2ccc(-c3ccc4c(c3)OCO4)cc12 292 nM, Clc1ccccc1-c1ccc2ncnc(NCc3cccs3)c2c1 7940 nM, Cc1occc1CNc1ncnc2ccc(-c3ccc4c(c3)OCO4)cc12 47.5 nM, Cc1ccc(CNc2ncnc3ccc(-c4ccc5c(c4)OCO5)cc23)s1 189 nM, c1nc(NCc2ccc3c(c2)OCO3)c2cc(-c3ccoc3)ccc2n1 631 nM, Fc1cccc(CNc2ncnc3ccc(-c4cccnc4)cc23)c1 3980 nM, CCN(Cc1sccc1C)c1ncnc2ccc(-c3ccc4c(c3)OCO4)cc12 146 nM, Cc1cccc(CNc2ncnc3ccc(-c4ccc5c(c4)OCCO5)cc23)c1 501 nM, Cc1cccc(CNc2ncnc3ccc(-c4cccc(C)c4)cc23)c1 8910 nM
